Read-out in assay [1]: Intercellular Adhesion Molecule 1 (ICAM1), ICAM1 (gene 3383)
Briefly: BSK_hDFCGF_ICAM1: BioMAP Diversity Plus: hDFCGF Assay for Intercellular Adhesion Molecule 1 (ICAM1) Biomarker Activity (AID 2284287). The following applies: primary human foreskin fibroblasts. In a few lines: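 ICAM-1 ELISA readout 24 h after dosing, DMSO as baseline, in human dermal foreskin fibroblast cultures. Cytotoxicity checked in parallel wells by SRB staining (0.1% SRB, 10% TCA fixation, 560 nm).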

Read-out in assay [2]: CD40, CD40 (gene 958)
Briefly: BSK_IMphg_CD40: BioMAP Diversity Plus: IMphg Assay for CD40 Biomarker Activity (AID 2284288). The following applies: primary human endothelial cells with macrophages. In a few lines:
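ELISA read-out of cell-surface CD40 at 24 h in human venular endothelial cell/macrophage co-cultures. Activity fitted in the positive direction against DMSO; parallel SRB staining (560 nm) gauges overt cytotoxicity.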

Read-out in assay [3]: TIMP metallopeptidase inhibitor 2 (TIMP2), TIMP2 (gene 7077)
Description: BSK_hDFCGF_TIMP2: BioMAP Diversity Plus: hDFCGF Assay for TIMP metallopeptidase inhibitor 2 (TIMP2) Biomarker Activity (AID 2284289). Conditions: primary human foreskin fibroblasts. In a few lines:
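Primary human foreskin fibroblasts in the hDFCGF system, dosed for 24 h; TIMP-2 level measured by ELISA, fitted in the positive direction against DMSO; cytotoxicity checked in parallel by sulforhodamine B total protein staining.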

Read-out in assay [4]: Interleukin-1 alpha (IL1a), IL1A (gene 3552)
Description: BSK_IMphg_IL1a: BioMAP Diversity Plus: IMphg Assay for Interleukin-1 alpha (IL1a) Biomarker Activity (AID 2284290). Conditions: primary human endothelial cells with macrophages. In a few lines:
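IL-1α is quantified by ELISA at 24 h in the endothelial/macrophage IMphg co-culture, with gain of signal fitted relative to DMSO. Parallel SRB total-protein staining flags overt toxicity.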

Read-out in assay [5]: E-selectin (Homo sapiens) (UniProt P16581)
Briefly: BSK_IMphg_ESelectin: BioMAP Diversity Plus: IMphg Assay for Eselectin Biomarker Activity (AID 2284291). Conditions: primary human endothelial cells with macrophages. In outline: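 Analysed against DMSO baseline in the positive fitting direction, this endpoint is an ELISA read of E-selectin. It comes from human venular endothelial cells co-cultured with macrophages, sampled 24 h post-dose.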

The nature of assay [6]: BSK_IMphg_SRB: Viability Assessment in the BioMAP Diversity Plus: IMphg Assay (AID 2284292).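 Further: measured one day after compound addition.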 Conditions: primary human endothelial cells with macrophages. In a few lines: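 SRB viability endpoint: cultures of human endothelial cells plus macrophages fixed with 10% TCA, stained with 0.1% SRB, read at 560 nm 24 h post-dosing. Only gain-of-signal fitted, relative to DMSO.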

Read-out in assay [7]: Macrophage colony-stimulating factor (MCSF), CSF1 (gene 1435)
Briefly: BSK_IMphg_MCSF: BioMAP Diversity Plus: IMphg Assay for Macrophage colony-stimulating factor (MCSF) Biomarker Activity (AID 2284293). Conditions: primary human endothelial cells with macrophages. In outline:
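M-CSF was measured by ELISA in human venular endothelial cell/macrophage co-cultures dosed for 24 hours. Sulforhodamine B staining of parallel cultures assessed cytotoxicity; data fitted against DMSO baseline.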

Assay [8] in a line: BSK_IMphg_SRB.Mphg: Macrophage Viability Assessment in the BioMAP Diversity Plus: IMphg Assay (AID 2284295). The following applies: primary human endothelial cells with macrophages. In a few lines:
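Cytotoxicity read-out: parallel cultures fixed with 10% TCA, stained with 0.1% sulforhodamine B, read at 560 nm. System combines venular endothelium and macrophages; sampled 24 h post-dosing, fitted positively relative to DMSO control.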

Read-out in assay [9]: Thrombomodulin, THBD (gene 7056)
Briefly: BSK_LPS_Thrombomodulin: BioMAP Diversity Plus: LPS Assay for Thrombomodulin Biomarker Activity (AID 2284296). Conditions: primary human HUVEC with PBMC. In a few lines:
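Thrombomodulin on the surface of LPS-activated endothelial/PBMC co-cultures was quantified by ELISA at 24 hours post-dosing, with DMSO as baseline. Parallel SRB total-protein staining flagged overt cytotoxicity.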

Read-out in assay [10]: CD69, CD69 (gene 969)
Description: BSK_LPS_CD69: BioMAP Diversity Plus: LPS Assay for CD69 Biomarker Activity (AID 2284303). The following applies: primary human HUVEC with PBMC. In a few lines: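 CD69 surface levels were read by ELISA after 24 h chemical treatment of an LPS-stimulated HUVEC plus PBMC co-culture; positive-direction fit against DMSO vehicle.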

A short description of assay [11]: IUF_NPC2c_oligodendrocyte_migration_120hr: Leibniz Research Institute for Environmental Medicine (IUF) 120-hour Neural Progenitor Cell Migration Assay for Oligodendrocyte Migration (NPC2c) (AID 2284297).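 Further: O4-positive oligodendrocyte migration distance divided by radial glia migration distance.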 In outline:
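Using fetal brain neural progenitor spheres differentiating in N2 medium at 37C, compounds were present for 120 h. Oligodendrocyte migration distance, normalized to radial glia migration, was measured from imaged O4 staining.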

Assay [12] in a line: IUF_NPC2a_radial_glia_migration_120hr: Leibniz Research Institute for Environmental Medicine (IUF) 120-hour Neural Progenitor Cell Migration Assay for Radial Glia Migration (NPC2a) (AID 2284298). In a few lines:
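Exposure of 0.3 mm primary hNPC spheres runs day 0 to 120 h with a half-volume medium change at day 3. Fixed cells get Hoechst staining; high-content analysis of nuclear positions yields radial glia migration distance per well, compared against DMSO controls.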

Assay [13] can be described thus: IUF_NPC2a_radial_glia_migration_72hr: Leibniz Research Institute for Environmental Medicine (IUF) 72-hour Neural Progenitor Cell Migration Assay for Radial Glia Migration (NPC2a) (AID 2284299). In a few lines:
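Spheres of human primary neural progenitors migrate on poly-D-lysine/laminin under compound exposure at 37C, 5% CO2. The 72 h radial glia migration distance comes from brightfield images, measured manually.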

Assay [14] can be described thus: IUF_NPC2b_neuronal_migration_120hr: Leibniz Research Institute for Environmental Medicine (IUF) 120-hour Neural Progenitor Cell Migration Assay for Neuron Migration (NPC2b) (AID 2284300). In outline: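 Fetal human NPC spheres migrate on PDL/laminin during 120 h compound treatment; neuronal migration distance, glia-normalized, scored versus DMSO control.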
The nature of assay [15]: IUF_NPC3_neuronal_differentiation_120hr: Leibniz Research Institute for Environmental Medicine (IUF) 120-hour Neuronal Differentiation Assay (NPC3) (AID 2284301). In a few lines:
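hNPC spheres, PDL/laminin, DMEM/F12 3:1 + 1% N2, 37C, 5% CO2; 7 concentrations + solvent control, 5 d exposure, half-change day 3. Fix 120 h; TUBB3/Hoechst ICC, CNN neuron calling; % neurons vs nuclei, DMSO-normalized.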

Assay [16] in a line: IUF_NPC4_neurite_length_120hr: Leibniz Research Institute for Environmental Medicine (IUF) 120-hour Neuronal Morphology Assay for Neurite Length (NPC4) (AID 2284302). In a few lines:
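hNPC spheres (0.3 mm, fetal brain GW 16-19) on PDL/laminin, DMEM:F12 3:1 + 1% N2, 37C 5% CO2; 7 concs + solvent control, day 0-5, half medium change d3; fix 120 h, TUBB3 ICC, mean neurite length um vs DMSO.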

A short description of assay [17]: IUF_NPC5_oligodendrocyte_differentiation_120hr: Leibniz Research Institute for Environmental Medicine (IUF) 120-hour Oligodendrocyte Differentiation Assay (NPC5) (AID 2284304; active means hit-call score of the fitted dose curve at least 0.9, where 1 is the maximum;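 further: primary human fetal neural progenitor spheres plated to migrate and differentiate; share of O4-positive cells among Hoechst nuclei found by CNN image analysis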). In outline: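 After plating on poly-D-lysine/laminin, fetal-derived hNPC spheres differentiated for 120 h at 37C in compound-containing N2 medium, refreshed by half on day 3. O4 immunostaining over Hoechst nuclei in the migration zone gave oligodendrocyte percentage relative to DMSO.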

Assay [18] in a line: IUF_NPC4_neurite_area_120hr: Leibniz Research Institute for Environmental Medicine (IUF) 120-hour Neuronal Morphology Assay for Neurite Area (NPC4) (AID 2284305; active means hit-call score of the fitted dose curve at least 0.9, where 1 is the maximum). In outline: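 hNPC spheres on PDL/laminin, N2 medium, 37C/5% CO2; dosed day 0, half-medium refresh day 3; fixed 120 h; TUBB3/Hoechst ICC, high-content imaging; neurite area = mean pixels per neuron (nuclei excluded); DMSO baseline, max 0.1%.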

Assay [19] can be described thus: IUF_NPC2-5_cytotoxicity_72hr: Cytotoxicity Assessment at 72 hours in the Leibniz Research Institute for Environmental Medicine (IUF) Neural Progenitor Cell Migration and Differentiation Assay for Cytotoxicity (NPC2-5) (AID 2284306; active means hit-call score of the fitted dose curve at least 0.9, where 1 is the maximum;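 further: LDH release into supernatant measured by resorufin fluorescence marking membrane damage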). In a few lines:
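hNPC spheres (0.3 mm), PDL/laminin, DMEM/F12 3:1 + 1% N2; cpd from d0, 7 concs + SC, DMSO max 0.1%; half-medium refresh d3. Readout: supernatant LDH via resorufin fluorescence (RFU), 72 h; gain-of-signal fit.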

Assay [20] is described as follows: IUF_NPC2-5_cytotoxicity_120hr: Cytotoxicity Assessment at 120 hours in the Leibniz Research Institute for Environmental Medicine (IUF) Neural Progenitor Cell Migration and Differentiation Assay (NPC2-5) (AID 2284307; active means hit-call score of the fitted dose curve at least 0.9, where 1 is the maximum). In a few lines:
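Membrane-integrity loss is quantified by LDH in supernatant after five days of exposure of migrating, differentiating human fetal NPC spheres; seven serially diluted concentrations are tested with DMSO kept at or below 0.1%.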

SMILES strings stand for the structures. “And” between values parts separate entries of the source, which are not always exact repeats. Identical values can stand only once. Inconclusive results are not listed. A structure can be active in one record and inactive in another. The source made the active and inactive calls. How the source made its calls, unless noted: active means hit-call score of the fitted dose curve at least 0.9, where 1 is the maximum; inactive means score below 0.9.

Sequence of E-selectin (Homo sapiens) (P16581 whole entry, looked up): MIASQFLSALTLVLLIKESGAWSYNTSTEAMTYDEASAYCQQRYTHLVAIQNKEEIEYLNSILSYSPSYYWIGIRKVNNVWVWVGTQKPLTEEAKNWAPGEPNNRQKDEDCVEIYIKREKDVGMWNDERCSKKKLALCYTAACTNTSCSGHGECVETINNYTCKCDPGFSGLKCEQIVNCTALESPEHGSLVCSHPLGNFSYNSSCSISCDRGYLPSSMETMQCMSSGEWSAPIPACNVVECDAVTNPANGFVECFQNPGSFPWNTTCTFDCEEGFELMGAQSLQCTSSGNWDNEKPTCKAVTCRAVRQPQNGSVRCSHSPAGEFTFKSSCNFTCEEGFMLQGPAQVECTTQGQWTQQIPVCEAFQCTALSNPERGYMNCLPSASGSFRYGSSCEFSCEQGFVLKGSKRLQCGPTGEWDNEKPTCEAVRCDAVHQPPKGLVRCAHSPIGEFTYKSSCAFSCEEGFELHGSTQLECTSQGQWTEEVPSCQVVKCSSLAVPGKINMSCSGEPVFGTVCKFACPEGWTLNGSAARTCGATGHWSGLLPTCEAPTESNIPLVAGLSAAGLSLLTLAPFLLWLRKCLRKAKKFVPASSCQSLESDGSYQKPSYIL

On to `OCC(F)(F)OC(F)(F)C(F)(F)OC(F)(F)C(F)(F)OC(F)(F)F`, for which the half-maximal activity concentration (AC50) – broadly, the midpoint of the concentration-response curve, whichever way the signal moves – in [1] is 19.2 µM (active); in assay [2], 7.58 µM (active) and 49.2 µM (active); in [4], 26.6 µM (active) and 47.5 µM (active); in assay [5] it was 38.6 µM (active) and 44.3 µM (active); in assay [6], 47.8 µM (active) and 53.7 µM (active); in [7], 43 µM (active) and 18.8 µM (active). Besides, the concentration at half-maximal activity (AC50) in [8] was 21 µM (active) and 15.3 µM (active); in assay [10], 6.46 µM (active). Besides, the result in assay [1], in assay [3], in assay [9] and in assay [10] was inactive.

For the molecule `O=C(O)C(F)(F)OC(F)(F)C(F)(F)OC(F)(F)F`, the outcome in [1], in assay [2], in [3], in assay [4], in assay [5] and in assay [6] was inactive. The outcome in assay [7], in assay [8], in assay [9] and in assay [10] was inactive. Further, in assay [8], the half-maximal activity concentration (AC50) is 11.3 µM (active).

Take `O=P(Oc1ccccc1)(Oc1ccccc1)Oc1ccccc1`: the call in assay [11], in assay [13], in [14], in assay [15], in [16] and in assay [17] was inactive. Besides, the outcome in [18], in [19] and in assay [20] was inactive. Besides, in assay [12], the AC50 is 11 µM (active).

Regarding `CCOP(=S)(OCC)SCSCC`, the molecule was classed as inactive in [11], in assay [12], in assay [13], in [14], in [15] and in assay [16]. For the same molecule, the result in [17], in assay [18], in assay [19] and in assay [20] was inactive.

Take `COC(=O)C(F)(F)C(F)(F)OC(F)(C(F)(F)F)C(F)(F)OC(F)=C(F)F` (stereo not drawn): the result in assay [1], in assay [2], in assay [3], in [4], in assay [5] and in assay [6] was inactive. For the same molecule, the outcome in [7], in assay [8], in [9] and in assay [10] was inactive.

As to `CCOc1ccc(C(C)(C)COCc2cccc(Oc3ccccc3)c2)cc1`, the molecule was classed as inactive in assay [11], in assay [12], in assay [13], in assay [14], in [15] and in [16]. Further, the result in assay [17], in assay [18], in assay [19] and in assay [20] was inactive.

These data come from PubChem BioAssay (EPA / NIEHS).
